Assay outcomes as filed in PubChem.
Chlamy TAG = increases triacylglycerol in Chlamydomonas reinhardtii. Chlamydomonas reinhardtii TAG, Nile Red fluorescence, 72 h. calls only at 10 µM (by protocol). actives 0.84% (n = 44,000). AID 1159537; call rule not given here;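 further: hits raise Nile Red signal meaning more stored TAG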
Active calls of the source: *; i = inactive; + = active, no number. This is one part of a sample in which hits are shown more often than they occur.

SMILES	Chlamy TAG
CCOC(=O)N1CCN(CC(O)COc2ccc(Cl)cc2Cl)CC1 (stereo unspecified)	i
O=C(Nc1ccccc1C(=O)NCc1ccccc1)c1ccccc1F	i
OC(COc1ccc(OCC(O)CN2CCCC2)cc1)CN1CCCC1 (stereo unspecified)	i
O=S(=O)(Nc1cccc(Cl)c1Cl)c1ccc(F)cc1	i
Cc1ccccc1-n1c(SCC(=O)Nc2ccc(Cl)cc2)nc(O)cc1=O	i
COc1ccccc1NC(=O)C(C(=O)Nc1ccccc1OC)C(=O)Nc1ccccc1OC	i
O=C(COc1ccc(Cl)cc1Br)NCCN1CCOCC1	i
CCSc1nnc(-c2ccc([N+](=O)[O-])cc2)n1-c1ccccc1	i
CCCSc1nc2ccccc2c(=O)n1C1CCCC1	i
COc1ccc(CN2CCN(c3ncnc4sc5c(c34)CCCC5)CC2)cc1	+
COc1ccc(C(=O)NCCN2CCOCC2)cc1[N+](=O)[O-]	+
CCOc1ccc(CN2CCN(c3ccc([N+](=O)[O-])cc3)CC2)cc1	+
Cc1ccc(OCC(O)CN2CCN(Cc3ccccc3)CC2)cc1C (stereo unspecified)	i
COc1ccc(CN2CCN(Cc3ccc([N+](=O)[O-])cc3)CC2)cc1OC	+
COc1ccc(Cl)cc1N(CC(=O)N1CCN(c2ccc(F)cc2)CC1)S(C)(=O)=O	i
O=C(CCCOc1ccc(Cl)cc1)Nc1ccc([N+](=O)[O-])cc1	i
CCN1CCC(N2CCN(c3ccccc3)CC2)CC1	i
COc1ccc2[nH]c(=O)cc(C)c2c1	i
CC(CCc1ccccc1)NC(=O)c1ccc(Cl)cc1[N+](=O)[O-] (stereo unspecified)	i
CN1CCCN(CC2CC3C=CC2C3)CC1 (stereo unspecified)	i
Oc1ccc(Br)cc1CN1CCN(C2CC3CCC2C3)CC1 (stereo unspecified)	i
NC(=O)c1ccc(Cl)c(NC(=O)CCC(=O)O)c1	i
CC(=O)c1cc(C(=O)CC(=O)Nc2ccccc2)sc1Nc1ccccc1	i
Cc1ccc(C(=O)Nc2ccncc2)cc1[N+](=O)[O-]	i
CC(C)(Oc1ccc(Cl)cc1)C(=O)Nc1ccccc1Br	i
SMILES	Chlamy TAG
CC(=O)Nc1ccc(S(=O)(=O)Nc2cc([N+](=O)[O-])ccc2C)cc1	+
CCc1nc2c(cnn2-c2ccccc2)c(=O)n1-c1cccnc1	i
COc1cc(C=O)ccc1OC1=NS(=O)(=O)c2ccccc21	i
O=C(Nc1ccc(Br)cc1F)c1c(F)c(F)c(F)c(F)c1F	i
O=[N+]([O-])c1cccc(CN2CCCCCC2)c1	i
COc1ccccc1NS(=O)(=O)CC(C)C	i
O=C1CC(Sc2ccccn2)C(=O)N1c1cccc(Cl)c1Cl (stereo unspecified)	i
CCCC(=O)Nc1nc2ccc([N+](=O)[O-])cc2s1	i
CCC(C)c1ccc(OCCN2CCCC2)cc1 (stereo unspecified)	+
Cc1ccccc1OCCOCCN1CCN(C)CC1	i
CC1CCCN(C2CCN(S(=O)(=O)c3ccc(F)cc3)CC2)C1 (stereo unspecified)	+
CC(C)(Oc1ccc(Cl)cc1)C(=O)Nc1ccc(Br)cc1F	+
O=C(NCc1ccc(F)cc1)N1c2ccccc2Sc2ccccc21	i
c1ccc(CN2CCN(C3CC4CCC3C4)CC2)cc1 (stereo unspecified)	+
Cc1ccc(C(C)C)cc1OCCOCCN1CCOCC1	+
N#Cc1c(-n2ncnc2-c2cccnc2)sc2c1CCCCC2	+
CCC(C)c1ccc(NC(=O)c2ccc([N+](=O)[O-])cc2Cl)cc1 (stereo unspecified)	i
Cc1ccc(S(=O)(=O)n2ccc(C)n2)cc1	i
C=C(C)CN(CC)C(=O)C1CCN(Cc2ccc(Cl)cc2)CC1	+
O=C(COc1ccc(Cl)cc1)N1CCN(c2cccc(Cl)c2)CC1	i
O=C(COc1ccc(Cl)cc1)Nc1nccs1	i
C=CCNC(=O)C(C)N(c1ccc(OCC)cc1)S(C)(=O)=O (stereo unspecified)	+
CC(C)c1ccc(OCC(O)CN2C(=O)NC(C)(C)C2=O)cc1 (stereo unspecified)	i
CC(=O)c1ccc(C(C)(C)C)cc1NC(=O)c1cccs1	i
O=[N+]([O-])c1ccc(N2CCN(C3Cc4ccccc4C3)CC2)cc1	i
SMILES	Chlamy TAG
c1ccc(CN2CCC(N3CCN(C4CC5CCC4C5)CC3)CC2)cc1 (stereo unspecified)	+
O=[N+]([O-])c1ccccc1S(=O)(=O)N1CCN(C2CCN(Cc3ccccc3)CC2)CC1	+
CN1CCN(CC(=O)Nc2ccc(F)cc2)CC1	i
COc1ccc(CN2CCN(Cc3ccc(OC)c(OC)c3)CC2)cc1	i
Fc1cccc(F)c1CN1CCN(C/C=C/c2ccccc2)CC1	i
O=C1CC(N2CCN(c3ccc(Cl)c(Cl)c3)CC2)C(=O)N1c1ccccc1 (stereo unspecified)	i
CN1CCN(C2Cc3ccccc3C2)CC1	i
CCN1CCN(CC(O)COCCC23CC4CC(CC(C4)C2)C3)CC1 (stereo unspecified)	+
COc1ccc(NC(=O)c2c(I)cnn2C)cc1	i
COc1ccc(Cl)cc1NC(=O)C(C)(C)Oc1ccc(Cl)cc1	i
COc1ccc(NC(=O)C2(c3ccc(OC)c(OC)c3)CCOCC2)cc1	i
C1=CC2CC1CC2CN1CCN(Cc2ccco2)CC1 (stereo unspecified)	+
Nc1nc(=O)n2c(n1)oc1ccccc12	i
COc1ccccc1OCCNCCO	i
O=S(=O)(c1ccc(Cl)cc1)n1cccn1	i
CCOc1ccccc1C(=O)Nc1ccccc1OC	i
O=Cc1ccc(-c2ccc(-n3cnnn3)cc2)o1	i
CN1CCC(N(C)Cc2cccc([N+](=O)[O-])c2)CC1	i
CCC1CCCCN1C(=O)c1cccc([N+](=O)[O-])c1C (stereo unspecified)	i
Cc1cc(C(=O)NCCN(C)C)ccc1[N+](=O)[O-]	i
Cc1cc(Cl)c(OCCOCCN2CCN(C)CC2)c(Br)c1	+
Cc1cccc(C(=O)Nc2sc3c(c2C(=O)N2CCCC2)CCCC3)c1	i
Cc1ccc(CNC(=O)c2ccc(Br)cc2)cc1	i
CC1CCCC(NC2CCN(Cc3ccccc3)CC2)C1 (stereo unspecified)	i
Cc1cccc(OCC(=O)Nc2cccc3c2CCCC3)c1	i
SMILES	Chlamy TAG
CCC(C)N1CCN(CC2CC3C=CC2C3)CC1 (stereo unspecified)	i
COc1cc(CN2CCN(c3ccc([N+](=O)[O-])cc3)CC2)cc(Br)c1O	i
O=C(Nc1ccc(Nc2ccccc2)cc1)C1CCCC1	i
Cc1ccc(CN2CCC(C(=O)N(CCO)Cc3ccccc3)CC2)cc1	i
CC(=O)Nc1ccc(NC(=O)COc2ccc(C)c(C)c2)cc1	i
O=C(Cc1ccc(Cl)cc1)Nc1ccc(N2CCN(C(=O)c3ccccc3)CC2)cc1	i
C1=CC2CC1CC2CN1CCN(Cc2ccccn2)CC1 (stereo unspecified)	i
Cc1ccc(OCC(O)CN2CCCCC2)c(C)c1 (stereo unspecified)	i
